Peg3 promoter – Peg3 promoter activity inhibition | HeLa PEG-Prom luciferase reporter, luminescence, overnight | inhibition, % at 20 µM | 360,000 tested, 1.7% active;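 active means inhibition of at least 50% at 20 µM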
PAX8 inh HTS – inhibitors of PAX8 transcriptional activity in RMG-I cells; AID 652154; 360,000 tested, 1.2% active; RMG-I TPO-luciferase reporter, SteadyGlo, 24 h; inhibition, % at 12.6 µM;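 active means mean replicate inhibition at least 60% with every replicate also reaching 60%; inconclusive means only one of the two criteria is met; inactive means mean below 60% and not all replicates reaching 60%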;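 further: luciferase light reporting Pax8 driven TPO promoter activity; plate controls were median of neutral control wells for no effect and mitoxantrone controls for full effect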
LMP1 NFkB inh – Epstein-Barr LMP1 NF-kappaB reporter inhibition | LMP1-induced NF-kappaB luciferase reporter cells, luminescence | inhibition, % at 12.5 µM | 350,000 tested, 0.69% active; in the data active means inhibition above about 41%; inconclusive means no clear call, values can overlap the other calls;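 further: 0% = neutral control wells and 100% = reference inhibitor control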
TRPM1 prom inh – MITF TRPM1 promoter inhibition in SK-MEL-5 cells; SK-MEL-5 TRPM1 promoter luciferase, 24 h; inhibition, % at 12.5 µM; 330,000 tested, 0.83% active; AID 488899;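 active means mean inhibition across replicates of 60% or more, whatever share of single replicates reaches that level; inconclusive means some that reach 60%, reason not given; inactive means mean inhibition across replicates below 60%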
HIF-2a block – HIF-2a inhibition; 786-0 RCC cells HIF-2a reporter, luciferase luminescence, overnight; 360,000 tested, 0.72% active; inhibition, % at 18.8 µM;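 active means inhibition of the luminescence signal of 40% or more relative to plate controls, in a single-dose primary screen at 18.75 µM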
Shn3 inh set2 – inhibitors of Schnurri-3 3'UTR reporter in osteoblasts; Clone20 osteoblast Shn3 3'UTR firefly luciferase, 24 h; 360,000 tested, 0.52% active; inhibition, % at 12.5 µM;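 active means mean inhibition of at least 75% with every replicate also reaching 75%; inconclusive means mean inhibition at least 75% but some replicate below; inactive means mean inhibition below 75%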;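 further: 0% = median of neutral control wells and 100% = pilot-screen positive control compound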
Mdm2 MdmX conf – Mdm2/MdmX (human) interaction inhibition, confirmed; shares compounds with HIF-2a block; SaOS-2 split-luciferase Mdm2/MdmX complementation, luminescence; inhibition, % at 8 µM; 740 tested, 99% active; AID 504601;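 active means mean inhibition of the luminescence signal across two replicates at or above 26 percent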
Target sequence (O15151 whole entry, looked up): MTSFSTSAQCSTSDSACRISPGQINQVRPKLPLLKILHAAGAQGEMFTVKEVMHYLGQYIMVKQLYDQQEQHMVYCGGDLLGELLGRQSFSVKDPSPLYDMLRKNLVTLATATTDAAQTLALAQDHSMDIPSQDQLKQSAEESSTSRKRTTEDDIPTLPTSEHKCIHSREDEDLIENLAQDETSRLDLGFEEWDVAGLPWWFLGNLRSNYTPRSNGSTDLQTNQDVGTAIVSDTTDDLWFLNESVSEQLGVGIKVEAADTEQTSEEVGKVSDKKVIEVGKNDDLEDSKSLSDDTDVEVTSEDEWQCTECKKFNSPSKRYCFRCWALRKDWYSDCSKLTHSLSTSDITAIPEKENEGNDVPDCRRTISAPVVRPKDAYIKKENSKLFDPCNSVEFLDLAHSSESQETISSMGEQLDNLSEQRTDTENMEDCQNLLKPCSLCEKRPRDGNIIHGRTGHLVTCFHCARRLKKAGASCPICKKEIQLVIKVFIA
Target sequence (Q00987 whole entry, looked up): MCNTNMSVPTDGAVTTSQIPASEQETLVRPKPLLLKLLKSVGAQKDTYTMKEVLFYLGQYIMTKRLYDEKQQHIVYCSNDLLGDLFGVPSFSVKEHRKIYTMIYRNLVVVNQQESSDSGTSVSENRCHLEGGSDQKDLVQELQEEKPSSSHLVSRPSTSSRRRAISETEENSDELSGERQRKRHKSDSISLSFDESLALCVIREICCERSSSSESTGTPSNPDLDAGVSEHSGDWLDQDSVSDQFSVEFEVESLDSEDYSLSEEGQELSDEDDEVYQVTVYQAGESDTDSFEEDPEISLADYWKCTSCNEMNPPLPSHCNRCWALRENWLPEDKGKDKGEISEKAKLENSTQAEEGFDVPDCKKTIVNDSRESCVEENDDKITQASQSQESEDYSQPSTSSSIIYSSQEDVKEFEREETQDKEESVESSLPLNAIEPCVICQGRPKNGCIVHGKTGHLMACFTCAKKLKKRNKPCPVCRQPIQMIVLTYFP
HIF-2a inh conf – confirmation of HIF-2a inhibitors | shares compounds with HIF-2a block | 786-0 RCC cells, HIF-2a luciferase reporter luminescence, overnight | inhibition, % at 18.8 µM | 1,800 tested, 56% active | AID 651580;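 active means mean inhibition across four replicates of at least 40 percent at the single tested concentration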
HIF-1a cs – HIF-1a inhibition counter-screen for HIF-2a hits. shares compounds with HIF-2a block. MiaPaCa-2 HIF-1a luciferase reporter, desferoxamine, overnight. inhibition, % at 18.8 µM. 1,800 tested, 72% active. AID 651589;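 active means mean inhibition of the reporter signal across four replicates at the single tested dose of 50% or more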
* hit, by the source's call; ? = inconclusive; / = no result shown. Shown are actives, neighbours in structure and some others; about 2.8% of the full set was active somewhere.

SMILES | Peg3 promoter | PAX8 inh HTS | LMP1 NFkB inh | TRPM1 prom inh | HIF-2a block | Shn3 inh set2 | HIF-2a inh conf | HIF-1a cs | others
c1ccc(-n2nnnc2Sc2ncnc3sc4c(c23)CCCC4)cc1 | 68.5* | 21.9 | -10.5 | 62.9* | 40.7* | ? | 14.8 | 62.4*
CCCN1C(=O)/C(=C/c2nc3ccccc3c(=O)[nH]2)c2ccccc21 | 47.0 | 5.9 | 6.9 | -8.4 | 19.7 | -12.6 | / | /
COc1ccc(N(C(=O)CCl)C(C(=O)NCCc2ccccc2)c2cccs2)cc1 (stereo not given) | 105.1* | 113.1* | -3.0 | 88.3* | 96.4* | 95.7* | 98.2* | 106.9*
C[C@@H]1CCCCO[C@@H](CN(C)Cc2ccc(C(F)(F)F)cc2)[C@H](C)CN([C@@H](C)CO)C(=O)c2cc(NC(=O)c3ccncc3)ccc2O1 | / | -11.3 | / | / | / | / | / | /
O=C(NNC(=S)Nc1ccc(Cl)c(Cl)c1)c1ccccn1 | 18.1 | 57.2 | 62.2* | 39.8 | -166.5 | 91.6* | / | / | Mdm2 MdmX conf=85.0*
CCCN1C[C@H](C)[C@H](OC)CN(C)C(=O)c2ccc(NC(=O)Nc3ccccc3F)cc2OC[C@H]1C | / | -8.7 | / | / | / | / | / | /
CCOc1ccc(CNC(=O)C2CCN(c3nnc(C)c4c(C)n(-c5ccc(C)cc5)nc34)CC2)cc1 | 101.2* | -7.0 | -5.7 | 95.0* | 68.9* | 61.1 | 7.7 | 31.7
CCN1CCN(c2nc(Nc3ccc(NC(C)=O)cc3)nc(Nc3ccc(NC(C)=O)cc3)n2)CC1 | 6.5 | 5.3 | 4.0 | 5.0 | 67.7* | 29.5 | -5.4 | 9.3
CCOC(=O)Cc1csc(N/N=C/c2ccccc2)n1 | -128.6 | -32.8 | -5.6 | -8.7 | 40.5* | -19.9 | 38.1 | 6.3
O=c1[nH]c2ccccc2nc1-c1ccccc1 | -121.4 | -29.8 | -2.7 | -12.1 | -179.4 | -50.6 | / | /
C=CCOC(=O)[C@@H]1[C@H]2C(=O)O[C@H](c3ccccc3)[C@H](c3ccccc3)N2[C@H](c2ccc(OCCOC(=O)[C@@H]3C[C@@H]4C(=O)N[C@@H](Cc5ccccc5)C(=O)N4[C@@H]3c3ccc(O)cc3)cc2)[C@@]12C(=O)Nc1ccccc12 | / | -2.6 | / | / | / | / | / | /
O=C(CN1C(=O)c2ccccc2S1(=O)=O)NCc1ccccc1Cl | -2.6 | -4.3 | -0.4 | -1.3 | 4.7 | 3.9 | / | /
COc1ccc(NC(=O)N[C@H]2CC[C@@H](CCn3cc(-c4ccccn4)nn3)O[C@@H]2CO)cc1 | / | -4.3 | / | / | / | / | / | /
O=Cc1c(Cl)nc2ccccn12 | -0.3 | 4.6 | -5.1 | 6.5 | 14.3 | -11.5 | / | /
CC(O)CNCc1ccc(-c2ccccc2)cc1 (stereo not given) | -11.0 | / | -8.2 | -12.2 | -24.5 | -3.5 | / | /
O=C(C[C@H]1C[C@H]2c3cc(NS(=O)(=O)c4ccc(F)cc4)ccc3O[C@H]2[C@H](CO)O1)NCCc1ccccc1 | / | 20.6 | / | / | / | / | / | /
CCOc1cc(C=C(C(=O)OC)C(=O)OC)ccc1OCc1ccc([N+](=O)[O-])cc1 | 106.5* | / | 10.0 | 57.5 | 92.1* | 95.8* | 98.3* | 107.3*
CC(=O)Nc1ccc(/C=C/c2nc3ccccc3o2)cc1 | -226.1 | -115.8 | -29.3 | -67.4 | -216.8 | -51.1 | / | /
Nc1ncnc2c1c(-c1ccc(Oc3ccccc3)cc1)cn2C1CCCC1 | 71.5* | 27.3 | 47.5* | 6.1 | 67.0* | 89.8* | 54.7* | 64.7*
COc1ccc(NC(=O)Nc2cccc3c2O[C@@H](CN(C)S(=O)(=O)c2ccccc2)[C@H](C)CN([C@@H](C)CO)C3=O)cc1 | / | 14.0 | / | / | / | / | / | /
CN1C(=O)c2cc(NC(=O)c3cccs3)ccc2OC[C@@H]2O[C@@H](CC(=O)NCCN3CCCCC3)CC[C@@H]21 | / | -19.8 | / | / | / | / | / | /
O=C1Nc2ccccc2/C1=C/C(=O)c1cccs1 | 39.2 | / | -3.3 | 44.3 | 54.0* | 23.1 | 37.5 | 41.5

Source: PubChem (several laboratories)
